# Laboratory results published in PubChem BioAssay (NCI).
# About 83,000 compounds went through this panel and 20% of them were active in at least one assay; those are over-represented in the sample as a whole.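 Single-dose data. Exposure time 48 hours. Values below 10 considered active.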 Active and inactive are the calls of the source.
# Test system: HL-60(TB) leukemia
# Assay: NCI-60 one-dose screen, 48 h (100 = growth as untreated, 0 = no growth, -100 = all killed)
# Conditions: 10 µM unless noted
row,SMILES,growth
1,COC(=O)C1=C(C)NC(C)=C(C(=O)OCC(C)C)C1c1ccccc1[N+](=O)[O-] (stereo not given),28.9% (inactive)
2,CCOC(=O)/C(=C\c1ccc(-c2ccccc2)cc1)C(C)=O,93.7% (inactive)
3,O=S(=O)(Nc1ccc2ccccc2c1)N1CCCCC1,85.1% (inactive)
4,C[C@@H]1C(=O)[C@@H]2C[C@@H](O)[C@@H](O)C[C@]2(C)[C@H]2CC[C@@]3(C)C(=C12)CC[C@@H]3[C@@](C)(O)[C@H](O)CCC(C)(C)O,85.7% (inactive)
5,CCOc1ccc(C(C[N+](=O)[O-])Sc2ccccc2N)cc1 (stereo not given),-16.2% (active)
6,C[C@@]1(CCC#N)[C@H]2CC[C@@H]3[C@H]4[C@H](C(=O)/C=C/c5cccnc5)CC[C@]4(C#N)CC[C@@]3(C)[C@]2(C)CC[C@H]1C(=O)/C=C/c1cccnc1,46% (inactive)
7,Cn1ccnc1C(=O)/C=C/c1ccc(CC(=O)Nc2ccc(S(F)(F)(F)(F)F)cc2)cc1,-11.5% (active)
8,COc1cc2cc(Oc3ccc(NC(=O)Nc4ccc(F)c(C(F)(F)F)c4)cc3)c(C)nc2cc1OCCN1CCOCC1,19.3% (inactive)
9,Cc1cc(C(=O)Nc2ccc3cc(CN4CCOCC4)ccc3n2)c(C)n1-c1ccccc1,14.5% (inactive)
10,O=C1NC2(Nc3ccccc31)C(=O)Nc1c(Cl)cc(Cl)cc12 (stereo not given),106% (inactive)
11,CCC/C(=N/NC(N)=O)c1ccco1,76.8% (inactive)
12,COc1ccc(C2CC(n3ccnc3)c3cc(OC)c(OC)c(OC)c32)cc1O (stereo not given),83.6% (inactive)
13,CC1CC(O)CC(C)(C)C1.CC1CC(O)CC(C)(C)C1.CC1CC(O)CC(C)(C)C1.CC1CC(O)CC(C)(C)C1.[Ti] (stereo not given),104% (inactive)
14,COc1cc2c(=O)n(CCCN(C)C)c3c4cc5c(cc4ccc3c2cc1OC)OCO5,55% (inactive)
15,OCc1cnccc1NCCCCOc1ccc(Oc2ccccc2)cc1,22.7% (inactive)
16,O=c1c2cccc3c(N4CCOCC4)ccc(c32)c2nc3ccccc3n12,80.2% (inactive)
17,O=C(Nc1cccnc1)c1ccc2ccc3ccc(C(=O)Nc4cccnc4)nc3c2n1,37.1% (inactive)
18,O=C(O)Cc1ccc2c(c1)Cc1cccnc1O2,103% (inactive)
19,CS(=O)(=O)Nc1cccc(-c2ccc3ncnc(Nc4ccc(F)c(Cl)c4)c3c2)c1,24.8% (inactive)
20,CCC1CCc2nc3sc(C(=O)Nc4ccccc4C)c(N)c3cc2C1 (stereo not given),2.97% (active)

row,SMILES,growth
1,NC(N)=N/N=C/c1ccc(-c2ccc(-c3cc(Cl)cc(Cl)c3)s2)cc1,24.9% (inactive)
2,COc1cccc2c1C(=O)c1c(O)c3c(c(O)c1C2=O)C[C@@](O)(C(=O)CO)C[C@@H]3O[C@H]1C[C@H](N)[C@@H](O)[C@H](C)O1,3.13% (active)
3,[2H]C1([2H])NC([2H])([2H])C([2H])([2H])N(c2ccc(Nc3ncc4cc(C(=O)N(C)C)n(C5CCCC5)c4n3)nc2)C1([2H])[2H],22.7% (inactive)
4,C=C1C(=O)O[C@H]2[C@H]1CC/C(Cn1cc(CCC)nn1)=C\CC[C@@]1(C)O[C@@H]21,-13.9% (active)
5,CCN1C(=O)N(CC)C2C1NN=c1s/c(=C\c3ccc(Br)cc3)c(=O)n12 (stereo not given),-30.5% (active)
6,CCN(CC)c1ccc2nc3c4ccccc4c(=NC(=O)c4ccccc4-c4c5ccc(N(CC)CC)cc5[o+]c5cc(N(CC)CC)ccc45)cc-3oc2c1,-69.7% (active)
7,O=C1OCC2=C1C(c1ccncc1)c1cc3c(cc1N2CCO)OCO3 (stereo not given),99.2% (inactive)
8,Cc1nn(-c2cccc(Cl)c2)c(C)c1N=Nc1ccc(Br)cc1,77.9% (inactive)
9,COc1cc(CCCO)c(OC)c(OC)c1OC,98.4% (inactive)
10,Nc1nc(Br)nc2c1ncn2C1CC(O)C(CO)O1 (stereo not given),46% (inactive)
11,COc1ccc(/C=C(/C(=O)N2CCCC2)c2cc(OC)c(OC)c(OC)c2)cc1,-14.7% (active)
12,CC1=C[C@H]2c3c(c(O)c(O)c4oc5ccccc5c(=O)c34)[C@H](c3cc(O)c(O)c4oc5ccccc5c(=O)c34)[C@H]2C(C)(C)C1,-23% (active)
13,Oc1c(CN2CCCC2)cc(COCc2ccc(Br)cc2)c2cccnc12,-9.34% (active)
14,CC(C)c1[nH]nc2c(NCc3ccc(-c4ccccn4)cc3)nc(SCCN(C)C)nc12,-16.4% (active)
15,CC(C)=NNC(N)=S,84.7% (inactive)
16,CCOc1ccccc1/C=N\Nc1ccc(S(=O)(=O)c2ccc(N/N=C/c3ccccc3OCC)cc2)cc1,102% (inactive)
17,CC1=CC(C)(C)Nc2ccc(Cc3ccc4c(c3)C(C)=CC(C)(C)N4)cc21,122% (inactive)
18,CCC1=C(c2ccc(OC)cc2)C(C)Oc2cc(OC(C)=O)ccc21 (stereo not given),56.7% (inactive)
19,C=C1C(=O)O[C@H]2[C@H]1CC/C(COC(=O)NCCc1c[nH]c3ccc(Cl)cc13)=C\CC[C@@]1(C)O[C@@H]21,-26.2% (active)
20,COc1ccc(C(=O)/C=C/C23c4ccccc4C(c4ccccc42)C2C(=O)NC(=O)C23)cc1 (stereo not given),92% (inactive)
